{
  "source": "paper PMC5700166",
  "data": [
    {"biological_target": "T1, GST-Aq-NF-kB (Amphimedon queenslandica, UniProt A9Y5G7 2-389)", "T1 sequence": "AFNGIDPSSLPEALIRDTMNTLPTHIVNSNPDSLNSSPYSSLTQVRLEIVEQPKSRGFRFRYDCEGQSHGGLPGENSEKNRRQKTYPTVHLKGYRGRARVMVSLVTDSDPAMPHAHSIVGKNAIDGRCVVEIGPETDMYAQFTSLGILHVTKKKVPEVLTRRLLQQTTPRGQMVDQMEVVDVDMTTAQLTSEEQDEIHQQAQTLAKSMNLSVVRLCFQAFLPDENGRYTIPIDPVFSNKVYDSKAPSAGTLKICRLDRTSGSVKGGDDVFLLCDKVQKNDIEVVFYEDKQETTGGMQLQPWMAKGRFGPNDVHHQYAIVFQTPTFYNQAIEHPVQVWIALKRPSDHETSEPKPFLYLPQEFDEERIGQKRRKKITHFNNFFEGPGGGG", "experiment": "protein-binding microarray (PBM); PBM: ~300 nM protein, 6 mM HEPES pH 7.8, 80 mM KCl, 0.5 mM EDTA, 0.5 mM EGTA, 6% glycerol, 35 ng/ul poly-dIdC, 1% milk, 1 h, room temperature; Ap Aiptasia and Nv Nematostella (sea anemones) / Co Capsaspora / Aq Amphimedon (sponge) / Dm Drosophila / Hu human; RHD is the Rel homology domain; high values mean tight binding", "conditions": "dsDNA, one strand shown", "units": {"binding signal": "z-score"}, "values": [
      {"sequence": "CCGATTAACATCACTAAATTTCCTGATGTTAATCGGGTCTTGATTCGCTTGACGCTGCTG", "binding signal": 1.07},
      {"sequence": "CCGATTAACATCAGGAGATTCCATGATGTTAATCGGGTCTTGATTCGCTTGACGCTGCTG", "binding signal": 1.66},
      {"sequence": "CCGATTAACATCACGGAACTTCCTGATGTTAATCGGGTCTTGATTCGCTTGACGCTGCTG", "binding signal": 2.23},
      {"sequence": "CCGATTAACATCAGGAAAACTCCTGATGTTAATCGGGTCTTGATTCGCTTGACGCTGCTG", "binding signal": 1.4},
      {"sequence": "CCGATTAACATCAAAAATATTCCTGATGTTAATCGGGTCTTGATTCGCTTGACGCTGCTG", "binding signal": 1},
      {"sequence": "CCGATTAACATCAAGATCCCTTGTGATGTTAATCGGGTCTTGATTCGCTTGACGCTGCTG", "binding signal": 1.08},
      {"sequence": "CCGATTAACATCACGGACTGTCCTGATGTTAATCGGGTCTTGATTCGCTTGACGCTGCTG", "binding signal": 2.22},
      {"sequence": "CCGATTAACATCAGGAACTGCCCTGATGTTAATCGGGTCTTGATTCGCTTGACGCTGCTG", "binding signal": 2.36},
      {"sequence": "CCGATTAACATCAGAGAAATTCCTGATGTTAATCGGGTCTTGATTCGCTTGACGCTGCTG", "binding signal": 1.65},
      {"sequence": "CCGATTAACATCACGGAATATCCTGATGTTAATCGGGTCTTGATTCGCTTGACGCTGCTG", "binding signal": 1.48},
      {"sequence": "CCGATTAACATCAGAAATTCCGCTGATGTTAATCGGGTCTTGATTCGCTTGACGCTGCTG", "binding signal": 1.09},
      {"sequence": "CCGATTAACATCACGGAGAATCCTGATGTTAATCGGGTCTTGATTCGCTTGACGCTGCTG", "binding signal": 1.18},
      {"sequence": "CCGATTAACATCAAGGAATGTCCTGATGTTAATCGGGTCTTGATTCGCTTGACGCTGCTG", "binding signal": 1.74},
      {"sequence": "CCGATTAACATCACTAAAATTCCTGATGTTAATCGGGTCTTGATTCGCTTGACGCTGCTG", "binding signal": 1.03},
      {"sequence": "CCGATTAACATCAAGAAATTCCTTGATGTTAATCGGGTCTTGATTCGCTTGACGCTGCTG", "binding signal": 1.02},
      {"sequence": "CCGATTAACATCACGGCATTTCCTGATGTTAATCGGGTCTTGATTCGCTTGACGCTGCTG", "binding signal": 1.96},
      {"sequence": "CCGATTAACATCAGAAACTTTCCTGATGTTAATCGGGTCTTGATTCGCTTGACGCTGCTG", "binding signal": 2.07},
      {"sequence": "CCGATTAACATCAAAATTTTCCATGATGTTAATCGGGTCTTGATTCGCTTGACGCTGCTG", "binding signal": 1.14},
      {"sequence": "CCGATTAACATCACGGAAAAGCCTGATGTTAATCGGGTCTTGATTCGCTTGACGCTGCTG", "binding signal": 1.34},
      {"sequence": "CCGATTAACATCACGGAAATGCCTGATGTTAATCGGGTCTTGATTCGCTTGACGCTGCTG", "binding signal": 1.48},
      {"sequence": "CCGATTAACATCAGGAAACTTCCTGATGTTAATCGGGTCTTGATTCGCTTGACGCTGCTG", "binding signal": 1.43},
      {"sequence": "CCGATTAACATCAGGGCAGTCCATGATGTTAATCGGGTCTTGATTCGCTTGACGCTGCTG", "binding signal": 1.1},
      {"sequence": "CCGATTAACATCAGGAAATGTCCTGATGTTAATCGGGTCTTGATTCGCTTGACGCTGCTG", "binding signal": 1.67},
      {"sequence": "CCGATTAACATCAGGAAATCTCCTGATGTTAATCGGGTCTTGATTCGCTTGACGCTGCTG", "binding signal": 1.25},
      {"sequence": "CCGATTAACATCACGGCAAGTCCTGATGTTAATCGGGTCTTGATTCGCTTGACGCTGCTG", "binding signal": 1.46},
      {"sequence": "CCGATTAACATCAAGGCATTTCCTGATGTTAATCGGGTCTTGATTCGCTTGACGCTGCTG", "binding signal": 1.06},
      {"sequence": "CCGATTAACATCAGGAATTCTCCTGATGTTAATCGGGTCTTGATTCGCTTGACGCTGCTG", "binding signal": 1.31},
      {"sequence": "CCGATTAACATCAGGAAGTGCCCTGATGTTAATCGGGTCTTGATTCGCTTGACGCTGCTG", "binding signal": 2.55},
      {"sequence": "CCGATTAACATCACGGATATTCCTGATGTTAATCGGGTCTTGATTCGCTTGACGCTGCTG", "binding signal": 1.34},
      {"sequence": "CCGATTAACATCAGGAATCGCCCTGATGTTAATCGGGTCTTGATTCGCTTGACGCTGCTG", "binding signal": 2.28},
      {"sequence": "CCGATTAACATCACGGAGATTCCTGATGTTAATCGGGTCTTGATTCGCTTGACGCTGCTG", "binding signal": 2.72},
      {"sequence": "CCGATTAACATCAAAATTTCCGCTGATGTTAATCGGGTCTTGATTCGCTTGACGCTGCTG", "binding signal": 1.48},
      {"sequence": "CCGATTAACATCAGAGAATTTCCTGATGTTAATCGGGTCTTGATTCGCTTGACGCTGCTG", "binding signal": 1.55},
      {"sequence": "CCGATTAACATCAGGAAATTCTATGATGTTAATCGGGTCTTGATTCGCTTGACGCTGCTG", "binding signal": 1.08},
      {"sequence": "CCGATTAACATCAGGAAATATCCTGATGTTAATCGGGTCTTGATTCGCTTGACGCTGCTG", "binding signal": 1.24},
      {"sequence": "CCGATTAACATCACGGAAGTTCCTGATGTTAATCGGGTCTTGATTCGCTTGACGCTGCTG", "binding signal": 2.56},
      {"sequence": "CCGATTAACATCACGGTCTTTCCTGATGTTAATCGGGTCTTGATTCGCTTGACGCTGCTG", "binding signal": 2.62},
      {"sequence": "CCGATTAACATCAGGCATTTCCATGATGTTAATCGGGTCTTGATTCGCTTGACGCTGCTG", "binding signal": 1.13},
      {"sequence": "CCGATTAACATCACGGAGTTTCCTGATGTTAATCGGGTCTTGATTCGCTTGACGCTGCTG", "binding signal": 3.34},
      {"sequence": "CCGATTAACATCACGGCTTTTCCTGATGTTAATCGGGTCTTGATTCGCTTGACGCTGCTG", "binding signal": 1.72}
    ]}
  ]
}
